For orientation: inhibition means the drop in the measured response relative to a control, in per cent.

The whole screen tested about 200,000 compounds, of which about 240 (0.12%) were called active. This is one part of a sample in which actives are shown more often than they occur. Rule as the data show it: active = inhibition above about 50%; inactive = the rest.

This experiment relates to glucose-6-phosphate dehydrogenase [Leuconostoc mesenteroides]. In words: bacterial G6PDH enzyme inhibition, coupled readout – biochemical, Leuconostoc mesenteroides enzyme, counter-screen for G6PDH-coupled screening assays (AID 1020). Conditions: Purified L. mesenteroides G6PDH, diaphorase/resazurin coupled fluorescence, 45 min; at 5 µM; hits give high values. For orientation: The purpose of a counterscreen is to sort out artefacts and off-target activity.
Turning to `CC(=O)N1c2ccccc2N(Cc2ccc([N+](=O)[O-])cc2)C(=O)C1(C)C`, the inhibition is 4.5% (inactive).

As to `CC(/C=C/c1ccccc1)=N\NC(=O)C1CC1(C)c1ccccc1` (configuration not stated), the inhibition was 5.3% (inactive).

Regarding `CCOC(=O)CNC(=O)/C=C/c1c(Cl)cccc1Cl`, the inhibition was 1.5% (inactive).

Take `Cc1cc(C)cc(C(=O)N2CCN=C2SCc2ccc([N+](=O)[O-])cc2)c1`: the inhibition is -0.2% (inactive).

Regarding `COc1ccc2c(c1)c(=O)c(C(=O)c1ccc(Cl)cc1)cn2CC(=O)Nc1ccc(F)cc1`, the inhibition was -1.7% (inactive).

`CCOC(=O)c1c(C)[nH]c(C2=NNC(=NC(C)COC)SC2)c1C` (configuration not stated): the inhibition is -0.8% (inactive).

Regarding `Cc1onc(-c2ccccc2)c1C(=O)N1CCOCC1`, the inhibition was 17.6% (inactive).

For the molecule `Cc1nc(N)c(Br)c(C)c1Br`, the inhibition was 4% (inactive).

As for `COc1cc(NC(=S)NNC(=O)CC(C)C)c(OC)cc1Cl`, the inhibition was -0.9% (inactive).

As for `Nc1ncnc(Nc2cccc(Cl)c2Cl)n1`, the inhibition was 15% (inactive).

In the case of `COc1ccc(-n2cc(CN(C)Cc3n[nH]c(=O)[nH]3)c(-c3cccc(F)c3)n2)cc1`, the inhibition was 19.5% (inactive).

As to `Cc1ccc(C(=O)NC(=S)NCc2cccnc2)cc1`, the inhibition is -1.6% (inactive).

Take `Cc1cc(NS(=O)(=O)c2ccc(NC(=S)NC(=O)c3ccc(F)cc3Cl)cc2)no1`: the inhibition was 7.4% (inactive).

As to `COc1ccccc1N=Cc1c(O)c2ccccc2oc1=O`, the inhibition is 2.9% (inactive).

With `CCOC(=O)/C(N=Nc1cc(C(=O)O)cc(C(=O)O)c1)=C(\O)CCl`, the inhibition was -9.1% (inactive).

`O=C(COC(=O)C1CC2C=CC1C2)Nc1ccccc1` (configuration not stated): the inhibition is 5.8% (inactive).

`CC(=O)Nc1ccc(S(=O)(=O)N(CCc2ccccc2)CC(=O)N/N=C/c2ccc(C(=O)O)cc2)cc1`: the inhibition is 6.2% (inactive).

As to `CC(=O)n1cc([C@H]2C=C(C(=O)N3CCOCC3)O[C@@H](OCc3ccc(CO)cc3)C2)c2ccccc21`, the inhibition is 13.3% (inactive).

Take `CN(C(=O)CSc1nncc2ccccc12)C1CCCCC1`: the inhibition was -2.2% (inactive).

Regarding `CSc1ncccc1C(=O)N1CCCC(CCC(=O)NCc2ccccc2F)C1` (configuration not stated), the inhibition is 8.1% (inactive).

As to `O=C(NCCN1CCOCC1)c1c(F)c(F)c(F)c(F)c1F`, the inhibition is -12.4% (inactive).

Regarding `CC(Cc1cccs1)NC(=O)c1cccc(Cl)c1` (configuration not stated), the inhibition was 7% (inactive).

In the case of `Cc1ccc(C2=NN(C(=O)CSc3nc(N)cc(N)n3)C(c3ccco3)C2)cc1` (configuration not stated), the inhibition was -0.7% (inactive).

Take `COc1ccc(CC2(CO)CCN(Cc3cnn(C)c3)CC2)cc1`: the inhibition was 0.2% (inactive).

Take `O=C(NC1CCCC1)C(c1ccc(N2CCOCC2)cc1)N(C(=O)c1ccco1)c1ccccc1F` (configuration not stated): the inhibition is 14.1% (inactive).

As to `COc1ccc(C)cc1NC(=O)C(OC(=O)c1cccc(S(=O)(=O)N(C)c2ccccc2)c1)c1ccccc1` (configuration not stated), the inhibition is 0.4% (inactive).

As for `O=C1CSC(=S)N1/N=C/c1ccc(O)c([N+](=O)[O-])c1`, the inhibition was 5.2% (inactive).

Take `CN(CC(=O)Nc1ccccc1[N+](=O)[O-])Cc1ccc(Br)cc1`: the inhibition was -0.3% (inactive).

`Cc1cc(/C=N/NC(=O)c2cccnc2)c(C)n1CC(C)C`: the inhibition was 2.9% (inactive).

As to `COc1ccc(C(=O)C2CCCN(C(=O)c3cc4nc(C)cc(C)n4n3)C2)cc1F` (configuration not stated), the inhibition was 0.8% (inactive).

On to `CC(C)N1C(=O)N(c2ccccc2)C(C)(O)CC1(C)C` (configuration not stated), for which the inhibition was 5.1% (inactive).

For `CCO[C@H]1OC(C(=O)Nc2ccccc2)=C[C@@H](C2CC2)[C@@H]1CCCO`, the inhibition is 10.9% (inactive).

As for `O=C(c1ccccc1-c1ccccc1)N1CCOCC1`, the inhibition is 1.2% (inactive).

`O=C(NC1CCCC1)C(NS(=O)(=O)c1ccc(Br)s1)c1ccccc1` (configuration not stated): the inhibition is 15.8% (inactive).

As for `Cc1ccc(Nc2nnc(SCC(=O)c3cc4ccccc4o3)s2)cc1C`, the inhibition was -1.5% (inactive).

In the case of `Cc1ccc(O)c(-c2cc(C(=O)Nc3c(C)n(C)n(-c4ccccc4)c3=O)[nH]n2)c1`, the inhibition is 4% (inactive).

`O=C(COc1ccc(NC(=O)c2ccccc2[N+](=O)[O-])cc1)c1ccc(F)cc1`: the inhibition was 8.6% (inactive).

Regarding `O=C(COC(=O)CSc1nnc(-c2ccc(Cl)cc2)o1)Nc1cc(Cl)cc(Cl)c1`, the inhibition was -35.2% (inactive).

Regarding `CCOc1ccccc1N1CCN(C(=O)COc2ccc3c(C)cc(=O)oc3c2)CC1`, the inhibition was 1.2% (inactive).

Regarding `CC1(C)CC(=O)C2=C(C1)Nc1cc(C(=O)c3ccccc3)ccc1NC2c1ccccn1` (configuration not stated), the inhibition was 8.9% (inactive).

With `Cc1nc2ccccc2nc(C)c1=NOCc1ccc(Cl)cc1Cl`, the inhibition was -13.7% (inactive).

Turning to `C/C(Cc1ccccc1)=N\NC(=O)CNC(=O)c1cccc(Br)c1`, the inhibition was 8.4% (inactive).

Turning to `COc1ccc(/C=C2/C(=O)OCc3cc(OC)c(OC)cc32)c(OC)c1`, the inhibition was -2.8% (inactive).

Consider `O=C(NCCN1CCOCC1)c1cc(Sc2cccc(Cl)c2)nc2ccccc12`, for which the inhibition was -13.7% (inactive).

For the molecule `Cn1c(=O)c2c(ncn2CC(=O)N/N=C/c2cn[nH]c2-c2ccc(F)cc2)n(C)c1=O`, the inhibition was -4.7% (inactive).

Regarding `CCC(C)(C)c1ccc(OCC(=O)N(C)C)c(C(C)(C)CC)c1`, the inhibition was -0.6% (inactive).

With `COc1cc(C(=O)NCc2ccc(-n3cccc3)cc2)cc(OC)c1OC`, the inhibition was 12.2% (inactive).

`O=C(CSc1ccc(-c2ccco2)nn1)NCc1ccc2c(c1)OCO2`: the inhibition was 6.1% (inactive).

For the molecule `O=c1c2c(ncn1Cc1ccccc1)nc1n2CCC1`, the inhibition was 10.7% (inactive).

`CC(C)N(Cc1ccccc1)C(=S)Nc1ccc(OC(F)F)cc1`: the inhibition is 0.3% (inactive).

On to `Cc1[nH]c2ccccc2c1-c1ccc(Cl)nn1`, for which the inhibition is 6.2% (inactive).

`C/C(=N\NC(=O)CNC(=O)C(c1ccccc1)c1ccccc1)c1ccc(C)cc1`: the inhibition was 11.2% (inactive).

For the molecule `O=C(c1snnc1-c1ccccc1)N1CCOCC1`, the inhibition was -2.4% (inactive).

With `Cc1ccc(SCCC(=O)Nc2cc(C)on2)cc1`, the inhibition was 6.5% (inactive).

In the case of `CCCN(CCC)CCCNC(=O)CNC(=O)c1nn(-c2ccc(OC)cc2)c(=O)c2ccccc12`, the inhibition is 6% (inactive).

Turning to `O=C1Nc2ccc([N+](=O)[O-])cc2C1=Nc1cccc(CO)c1`, the inhibition is 46.7% (inactive).

Turning to `Cc1nn(-c2ccccc2)c(C)c1/C=N/NC(=O)CSc1nc2ccccc2c(=O)n1-c1ccccc1`, the inhibition is -5.5% (inactive).

In the case of `CCCc1cc(=O)[nH]c(SCC(=O)N2CCN(S(=O)(=O)c3ccc(C)cc3C)CC2)n1`, the inhibition was 2.8% (inactive).

`CCCCS(=O)c1snnc1C` (configuration not stated): the inhibition is 7.1% (inactive).

As to `Cc1nn2cc(-c3ccc(Cl)cc3)cnc2c1Br`, the inhibition was -0.7% (inactive).

`O=C(N/N=C/c1sc(N2CCCCC2)nc1-c1cccs1)c1cccnc1`: the inhibition is 0.4% (inactive).

For `CCOc1ccc(C(c2c(C)[nH][nH]c2=O)c2c(C)[nH][nH]c2=O)cc1OCC`, the inhibition is 12.1% (inactive).

The values are drawn from PubChem BioAssay AID1020 (Sanford-Burnham Center for Chemical Genomics, 2008).
